Screening data: PubChem, Center for Chemical Genomics, University of Michigan
Dicer processing: inhibitors of Dicer pre-microRNA processing, primary screen, biochemical, cat-ELCCA, chemiluminescence; Endoribonuclease Dicer (Homo sapiens), Q9UPY3; 6% of 47,000 active; AID 1347074, 2019; z-score at 25 µM; cat-ELCCA pre-miR-21 Dicer processing; hits give high values; in the data active = z-score above about 3, passing the limit was not always enough;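 also: plate controls were vehicle for no effect and no enzyme for full effect; higher signal means more uncleaved substrate so more Dicer inhibition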
Target sequence (Q9UPY3 whole entry, looked up): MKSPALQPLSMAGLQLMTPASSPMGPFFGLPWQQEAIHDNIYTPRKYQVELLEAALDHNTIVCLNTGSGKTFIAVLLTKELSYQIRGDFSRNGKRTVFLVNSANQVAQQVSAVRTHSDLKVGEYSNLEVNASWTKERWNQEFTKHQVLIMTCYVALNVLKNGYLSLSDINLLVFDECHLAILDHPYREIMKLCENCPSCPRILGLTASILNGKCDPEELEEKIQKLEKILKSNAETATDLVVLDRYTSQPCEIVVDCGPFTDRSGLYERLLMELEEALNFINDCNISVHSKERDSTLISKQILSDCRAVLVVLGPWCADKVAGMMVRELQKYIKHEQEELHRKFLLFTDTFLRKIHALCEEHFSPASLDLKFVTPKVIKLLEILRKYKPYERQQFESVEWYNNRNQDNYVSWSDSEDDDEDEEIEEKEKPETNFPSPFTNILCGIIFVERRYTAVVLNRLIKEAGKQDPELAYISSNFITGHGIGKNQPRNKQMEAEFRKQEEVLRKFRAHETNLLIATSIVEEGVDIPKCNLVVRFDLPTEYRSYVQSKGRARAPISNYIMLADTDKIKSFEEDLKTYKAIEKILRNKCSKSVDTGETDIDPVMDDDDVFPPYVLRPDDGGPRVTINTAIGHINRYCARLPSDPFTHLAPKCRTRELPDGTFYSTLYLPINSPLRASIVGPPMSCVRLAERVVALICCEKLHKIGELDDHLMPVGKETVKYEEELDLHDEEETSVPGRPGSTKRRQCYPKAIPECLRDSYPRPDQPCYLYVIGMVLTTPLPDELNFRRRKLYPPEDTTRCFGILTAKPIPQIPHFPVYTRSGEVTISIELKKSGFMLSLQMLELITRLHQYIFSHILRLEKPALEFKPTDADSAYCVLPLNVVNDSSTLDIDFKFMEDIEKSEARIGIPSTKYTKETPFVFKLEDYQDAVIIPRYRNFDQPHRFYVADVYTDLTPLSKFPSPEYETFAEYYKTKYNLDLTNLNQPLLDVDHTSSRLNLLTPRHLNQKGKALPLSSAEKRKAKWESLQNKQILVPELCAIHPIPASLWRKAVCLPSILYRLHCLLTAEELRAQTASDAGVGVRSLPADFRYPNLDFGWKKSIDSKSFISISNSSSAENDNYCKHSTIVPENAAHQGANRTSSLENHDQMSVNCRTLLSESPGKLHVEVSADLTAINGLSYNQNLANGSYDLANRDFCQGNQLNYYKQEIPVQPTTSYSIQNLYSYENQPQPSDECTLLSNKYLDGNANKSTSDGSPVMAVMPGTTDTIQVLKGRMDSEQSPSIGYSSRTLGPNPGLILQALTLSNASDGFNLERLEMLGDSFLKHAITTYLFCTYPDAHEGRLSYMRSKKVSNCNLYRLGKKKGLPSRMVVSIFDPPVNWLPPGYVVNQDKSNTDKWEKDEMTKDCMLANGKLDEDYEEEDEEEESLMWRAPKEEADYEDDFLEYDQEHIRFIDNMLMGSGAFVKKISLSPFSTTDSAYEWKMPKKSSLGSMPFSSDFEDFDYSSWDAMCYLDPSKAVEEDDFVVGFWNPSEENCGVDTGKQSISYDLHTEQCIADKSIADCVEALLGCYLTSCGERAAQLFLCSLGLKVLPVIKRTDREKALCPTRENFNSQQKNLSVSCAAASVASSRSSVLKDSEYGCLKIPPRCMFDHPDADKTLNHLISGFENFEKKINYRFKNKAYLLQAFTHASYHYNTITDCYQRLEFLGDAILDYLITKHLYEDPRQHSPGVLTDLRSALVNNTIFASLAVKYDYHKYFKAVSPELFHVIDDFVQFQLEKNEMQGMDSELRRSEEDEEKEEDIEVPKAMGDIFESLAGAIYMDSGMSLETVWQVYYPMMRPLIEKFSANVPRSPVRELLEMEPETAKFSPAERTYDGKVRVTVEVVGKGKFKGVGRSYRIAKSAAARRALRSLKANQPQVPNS
The depositor's hits bear a star. This is one part of a sample in which hits are shown more often than they occur.

SMILES	Dicer processing
CCOC(=O)C(C(=O)Nc1ccccc1)[N+](=O)[O-] (stereo unspecified)	-1.21
O=C(O)/C=C\C(=O)NCCc1ccc(Cl)cc1	7.2
CCOc1ccc(C2c3c(oc4ccc(C)cc4c3=O)C(=O)N2c2nccs2)cc1 (stereo unspecified)	0.25
Fc1ccc(C2=CSC3=NCCCN23)cc1F	-0.97
CCO[C@@H]1O[C@H](COC(C)=O)[C@@H](OC(C)=O)[C@H](OC(C)=O)[C@H]1OC(C)=O	-0.42
Cc1ccc(-c2nn(CC(=O)c3ccccc3)c(=O)c3ccccc23)cc1	-0.57
CC1(C)CC(=O)C2=C(C1)c1c(ccc3ncccc13)NC2c1cccc(O)c1 (stereo unspecified)	0.35
CCOC(=O)C(NC(=O)Nc1ccccc1)(Nc1cccc(C)c1)C(F)(F)F (stereo unspecified)	-1.3
S=C(Nc1ccc2[nH]ccc2c1)Nc1ccccc1N1CCOCC1	4.61*
O=C1SCCC1NS(=O)(=O)c1ccccc1 (stereo unspecified)	0.5
COc1ccc(/C(O)=C2\C(=O)C(=O)N(CCCn3ccnc3)C2c2ccc(OC)cc2)cc1 (stereo unspecified)	2.82
O=c1oc2c(Cl)cc(NS(=O)(=O)c3ccccc3)cc2s1	11.3*
O=C(OCCSc1ccccn1)c1cccc(Cl)c1	-1.2
O=c1oc2c(-c3ccc(Cl)cc3)cc(O)cc2s1	11.5*
CCCC(Nc1ncnc2ccccc12)C(=O)O (stereo unspecified)	0.39
CC1=C(C(=O)OCC2CCCO2)C(c2ccccc2C)C2=C(CC(C)(C)CC2=O)N1 (stereo unspecified)	-0.02
CC(C)(C)c1ccc(OCC(=N)N)cc1	-2.54
Cc1nn2c3c(cnc2c1-c1ccccc1)C(=O)CC(c1ccc(Cl)cc1)C3 (stereo unspecified)	0.4
CCOC(=O)c1cnc(SCc2ccc(C)cc2)nc1C(F)(F)F	0.11
O=C(Oc1ccc(C2SCCS2)cc1)c1ccc(Oc2cc(Cl)cc(Cl)c2)o1	-0.96
O=C(O)/C=C/C(=O)NCCCCCCNC(=O)/C=C/C(=O)O	0.82
CC(Nc1ncnc2c1oc1ccccc12)C(=O)O (stereo unspecified)	0.18
Cc1cc(C)c2c(=O)[nH]c(SCC(=O)N3CCCCC3)nc2n1	5.78*
COc1ccccc1CN1CCN(Cc2c[nH]c3ccccc23)CC1	1.97
CCCCOc1ccccc1C1C(C(=O)OCCC)=C(C)NC2=C1C(=O)CC(C)(C)C2 (stereo unspecified)	-0.29
SMILES	Dicer processing
Cc1cc(C)c2nc(NC3=NC(c4ccccc4)CC(=O)N3)nc(C)c2c1 (stereo unspecified)	3.5*
O=C(COc1ccc2oc3c(c2c1)CCCC3)Nc1cccc(Br)c1	2.39
COc1ccccc1C1CCN(Cc2ccc(Cl)cc2Cl)CC1	-0.25
CC(C)(C)c1cc(C(N)=O)n(Cc2ccccc2)n1	0.3
O=C(c1cc(F)c(F)cc1Cl)n1cccn1	-0.66
Cc1cc(C)n2c(Br)c(CSc3nnnn3-c3ccccc3)nc2n1	4.24*
CCOCCOC(=O)C1=C(C)NC2=C(C(=O)CC(C)(C)C2)C1c1ccc(O)c(OCC)c1 (stereo unspecified)	-0.34
COc1ccc(OC)c(Nc2nc3nonc3nc2Nc2cccc(Br)c2)c1	1.98
CN(C)C(=S)Sc1c(O)c2ccccc2n(C)c1=O	0.12
CSC1=N/C(=C\c2ccc(Br)cc2)C(=O)S1	0.18
COc1ccc(N2C(=O)CC(Nc3ccc(O)cc3)C2=O)cc1 (stereo unspecified)	2.13
O=C(O)CC(Sc1nc2sc3c(c2c(=O)[nH]1)CCCC3)C(=O)O (stereo unspecified)	-0.14
S=c1[nH]nc(CSCc2cccc3ccccc23)n1C1CCCCC1	3.59*
COc1c(Cl)cccc1-c1cn2ccccc2n1	-1.57
Cc1nn(-c2ccccc2)c(C)c1C(=O)O	8.41*
COc1ccc(O)c(C2=NN3C(C2)c2ccccc2OC3c2cccs2)c1 (stereo unspecified)	11.1*
CC(=O)Nc1cccc(-n2nnc(SCc3ccccc3)n2)c1	1.1
O=C(O)c1ccc2nc(-c3ccccc3)c(-c3ccccc3)nc2c1	0.57
Cc1ccc(N2C(=O)C3CC=CCC3C2=O)cc1Cl (stereo unspecified)	0.96
CC1=C(C)CC2C(=O)N(c3ccc(C(C)C)cc3)C(=O)C2C1 (stereo unspecified)	0.72
N#Cc1c(-c2ccccc2)c(-c2ccccc2)nn(CC(=O)N/N=C/c2cccs2)c1=O	-0.43
Cc1ccc(-n2c(=O)[nH]c3c(cnn3-c3ccccc3)c2=O)cc1	27.2
Cc1ccc(-n2cccc2)c(-n2c(C)nc3ccc(Br)cc3c2=O)c1	-0.32
c1ccc2c(c1)c1ccccc1n2CC1CS1 (stereo unspecified)	-0.11
Cc1ccc(C2Nn3c(C)nnc3SC2C(=O)Nc2ccc(Br)cc2)cc1 (stereo unspecified)	1.07
SMILES	Dicer processing
NC(N)=NC(N)=Nc1cc(Cl)cc(Cl)c1	-0.42
FC(F)(F)c1cnc(N2CCCN(C(=S)Nc3ccc(Cl)c(Cl)c3)CC2)c(Cl)c1	-1.12
Oc1ccc(Cl)cc1C1=NN2C(C1)c1ccccc1OC2c1ccsc1 (stereo unspecified)	6.74*
COc1ccc(OC)c(NS(=O)(=O)c2ccc(Cl)cc2)c1	1.24
Fc1cccc(-c2nnc(C3c4ccccc4Oc4ccccc43)o2)c1	0.25
O=C(NNc1ccc(Cl)c(Cl)c1)c1ccccc1NC(=O)c1cccnc1Oc1ccccc1	-0.79
O=C1C2ON(c3ccccc3)C(c3ccco3)C2C(=O)N1c1ccc(F)cc1 (stereo unspecified)	1.14
COc1cccc(NC2SC(=O)N(c3ccccc3)C2=O)c1 (stereo unspecified)	49.2*
C=CCNc1oc(-c2ccc(F)cc2)nc1C#N	-0.55
Cc1ccc2nc(C3CCCCC3)cc(C(=O)O)c2c1	8.62
Cc1cc(Cl)ccc1Oc1ncccc1N	-2.88
CS(=O)c1scc2c1C(=O)CC(C)(C)C2 (stereo unspecified)	-0.84
COc1ccc(OC)c(C(=O)c2coc3ccc(O)c(CN(C)C)c23)c1	0.83
O=C(CN1c2ccccc2Sc2ccccc21)NNC(=S)Nc1ccccc1	5.15*
O=C(COc1ccc(Cl)cc1)NC1CCSC1=O (stereo unspecified)	0.2
COc1ccccc1Nc1snc2[nH]c(C(=O)c3ccc(C)cc3)cc12	1.54
Cc1cc(C2C(=O)c3ccccc3C2=O)nc2ccccc12	0.53
CC(C)(C)C1CCc2oc3ccc(NS(=O)(=O)c4ccc(C(=O)O)cc4)cc3c2C1 (stereo unspecified)	4.15*
CC(=O)Oc1ccc(N2C(=O)c3cccnc3C2=O)cc1	3.06*
COC(=O)CN1C(=O)Nc2ccc(Br)cc2C1c1ccccc1 (stereo unspecified)	1.31
CC(C)(C)NC(=S)N/N=C/c1ccccc1O	5.74
CC1(C)S[C@H](CNC(=O)Cc2ccccc2)N[C@H]1C(=O)O	3.98*
CCOC(=O)C1=NNC2C(=O)N(c3ccccc3)C(=O)C12 (stereo unspecified)	0.66
COc1ccccc1N1C(=O)C2C3c4ccccc4C(c4ccccc43)C2C1=O (stereo unspecified)	-0.08
O=C1NC(c2ccc3c(c2)OCO3)Nc2ccc([N+](=O)[O-])cc21 (stereo unspecified)	-1.57
Cc1cc(C)c2c(c1)-c1cc(C)nn1C(c1ccc3c(c1)OCO3)N2 (stereo unspecified)	1.23
O=S(=O)(Nc1ccc(Oc2ccc(NS(=O)(=O)c3cccs3)cc2)cc1)c1cccs1	3.62*
Cc1ccc(N2C(=O)SC(Nc3ccc(S(N)(=O)=O)cc3)C2=O)cc1C (stereo unspecified)	0.42
COc1ccc(OC)c(Sc2nc(C)c([N+](=O)[O-])c(C)c2C#N)c1	-10.5
